From PubChem BioAssay AID1159580 (chemical genetic matrix, 2015)
Values joined by “and” are separate entries in the source; they are usually repeats but may differ in a detail not shown here. Identical values can stand only once. Hit rate of the full screen: of about 5,500 compounds, about 2,000 (36%) were called active. About 18% were inconclusive and are not listed. Rule as the data show it: active = normalized growth mostly below about 0.91 (no sharp cut-off); inconclusive = no clear call, values can overlap the other calls; inactive = mostly above about 0.92. The list shows a part of the results.

Experiment: chemical genetic growth profiling, strain panel (AID 1159580);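 also: tested at 20 µM; growth read once vehicle control cultures reached saturation at 30 °C; 1 = growth at the plate median or of vehicle wells; lower values mean less growth of the strain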
Details: S. cerevisiae deletion strains, growth OD

Measured: normalized growth

CC(=O)Oc1c(C)c(C)c2c(c1C)CCC(C)(CCCC(C)CCCC(C)CCCC(C)C)O2 (stereo unspecified)
inactive: locus YAL021C, strain ccr4, active compounds read low 1 | locus YAL026C, strain drs2, active compounds read low 0.982 | locus YAL030W, strain snc1, active compounds read low 0.976 | locus YBL061C, strain skt5, active compounds read low 0.995 | locus YBR009C, strain hhf1, active compounds read low 0.957 | locus YBR021W, strain FUR4, active compounds read low 1.03 | locus YBR023C, strain chs3, active compounds read low 0.99 | locus YBR171W, strain sec66, active compounds read low 1 | locus YBR229C, strain ROT2, active compounds read low 1.02 | locus YBR231C, strain swc5, active compounds read low 0.995 | locus YBR279W, strain paf1, active compounds read low 0.985 | locus YCL011C, strain gbp2, active compounds read low 0.975 | locus YCL016C, strain dcc1, active compounds read low 0.985 | locus YCL029C, strain bik1, active compounds read low 0.995 | locus YCL061C, strain MRC1, active compounds read low 0.998 | locus YCL069W, strain vba3, active compounds read low 0.982 | locus YCR088W, strain abp1, active compounds read low 0.978 | locus YDL005C, strain med2, active compounds read low 0.979 | locus YDL035C, strain GPR1, active compounds read low 1.01 | locus YDL040C, strain nat1, active compounds read low 0.98 | locus YDL074C, strain BRE1, active compounds read low 1 | locus YDL101C, strain DUN1, active compounds read low 1.03 | locus YDL134C, strain PPH21, active compounds read low 1.02 | locus YDL185W, strain tfp1, active compounds read low 0.983 | locus YDL192W, strain arf1, active compounds read low 1.01 | locus YDR001C, strain nth1, active compounds read low 0.98 | locus YDR069C, strain doa4, active compounds read low 0.983 | locus YDR101C, strain arx1, active compounds read low 0.983 | locus YDR137W, strain rgp1, active compounds read low 0.961 | locus YDR150W, strain NUM1, active compounds read low 1.02 | locus YDR159W, strain sac3, active compounds read low 0.968 | locus YDR162C, strain NBP2, active compounds read low 1.03 | locus YDR195W, strain ref2 0.946 | locus YDR297W, strain sur2, active compounds read low 0.987 | locus YDR318W, strain mcm21, active compounds read low 1.01 | locus YDR334W, strain swr1, active compounds read low 0.988 | locus YDR335W, strain msn5, active compounds read low 0.993 | locus YDR388W, active compounds read low 0.992 | locus YDR392W, strain spt3, active compounds read low 1.03 | locus YDR502C, strain sam2, active compounds read low 0.991 | locus YEL003W, strain gim4, active compounds read low 0.983 | locus YEL037C, strain rad23, active compounds read low 0.985 | locus YEL061C, strain CIN8 (second series), active compounds read low 0.975 | locus YEL061C, strain CIN8, active compounds read low 1.01 | locus YER015W, strain faa2, active compounds read low 0.984 | locus YER016W, strain bim1, active compounds read low 0.992 | locus YER110C, active compounds read low 0.99 | locus YER111C, strain swi4, active compounds read low 0.985 | locus YER155C, strain BEM2 (second series), active compounds read low 1.01 | locus YER155C, strain BEM2, active compounds read low 1.01 | locus YER167W, strain BCK2, active compounds read low 1.02 | locus YFR010W, strain ubp6, active compounds read low 0.981 | locus YGL078C, strain dbp3, active compounds read low 0.993 | locus YGL086W, strain mad1, active compounds read low 0.991 | locus YGL167C, strain pmr1, active compounds read low 0.971 | locus YGL173C, strain kem1, active compounds read low 0.99 | locus YGL227W, strain vid30, active compounds read low 0.974 | locus YGL240W, strain doc1, active compounds read low 1 | locus YGL248W, strain PDE1, active compounds read low 1.03 | locus YGL253W, strain hxk2, active compounds read low 0.977 | locus YGR078C, strain PAC10, active compounds read low 1.03 | locus YGR135W, strain pre9, active compounds read low 1.01 | locus YGR229C, strain SMI1, active compounds read low 1.01 | locus YGR252W, strain gcn5, active compounds read low 0.978 | locus YHR013C, strain ard1, active compounds read low 0.949 | locus YHR027C, strain rpn1, active compounds read low 0.989 | locus YHR030C, strain SLT2, active compounds read low 1.02 and 1 | locus YHR079C, strain IRE1 (second series), active compounds read low 1 | locus YHR079C, strain IRE1, active compounds read low 0.964 | locus YHR094C, strain hxt1, active compounds read low 0.989 | locus YHR129C, strain ARP1, active compounds read low 1.02 | locus YHR142W, strain chs7, active compounds read low 0.987 | locus YHR200W, strain rpn10, active compounds read low 0.989 | locus YIL066C, strain RNR3, active compounds read low 1.03 | locus YIL073C, strain SPO22, active compounds read low 0.994 | locus YIL125W, strain kgd1, active compounds read low 0.991 | locus YIR030C, strain dcg1, active compounds read low 1.01 | locus YJL092W, strain hpr5, active compounds read low 0.98 | locus YJL095W, strain BCK1 (second series), active compounds read low 0.991 | locus YJL095W, strain BCK1, active compounds read low 1.05 and 0.989 | locus YJL115W, strain asf1, active compounds read low 1 | locus YJL129C, strain trk1, active compounds read low 0.987 | locus YJL134W, strain LCB3, active compounds read low 1.02 | locus YJL154C, strain vps35, active compounds read low 0.989 | locus YJL164C, strain tpk1, active compounds read low 0.995 | locus YJL166W, strain qcr8, active compounds read low 0.989 | locus YJL168C, strain set2, active compounds read low 1 | locus YJL187C, strain SWE1 (second series), active compounds read low 1.02 | locus YJL187C, strain SWE1, active compounds read low 0.991 | locus YJR043C, strain POL32, active compounds read low 1.03 | locus YJR066W, strain TOR1, active compounds read low 0.945 | locus YKL009W, strain mrt4, active compounds read low 1.01 | locus YKL068W, active compounds read low 1.01 | locus YKL085W, strain MDH1 (second series), active compounds read low 0.997 | locus YKL085W, strain MDH1, active compounds read low 0.997 | locus YKL160W, strain elf1, active compounds read low 1 | locus YKL190W, strain CNB1, active compounds read low 1.02 | locus YKR001C, strain vps1, active compounds read low 0.999 | locus YKR026C, strain gcn3, active compounds read low 0.976 | locus YKR091W, strain srl3, active compounds read low 0.977 | locus YLL001W, strain dnm1, active compounds read low 0.99 | locus YLL026W, active compounds read low 0.98 | locus YLL041C, strain sdh2, active compounds read low 0.992 | locus YLR027C, strain aat2, active compounds read low 0.99 | locus YLR039C, strain RIC1, active compounds read low 1.08 | locus YLR058C, strain SHM2, active compounds read low 1.03 | locus YLR102C, strain apc9, active compounds read low 0.993 | locus YLR113W, strain HOG1, active compounds read low 0.949 | locus YLR221C, strain rsa3, active compounds read low 1 | locus YLR258W, strain gsy2, active compounds read low 0.97 | locus YLR262C, strain YPT6 (second series), active compounds read low 0.989 | locus YLR262C, strain YPT6, active compounds read low 1.09 | locus YLR268W, strain sec22, active compounds read low 0.984 | locus YLR320W, strain mms22, active compounds read low 0.984 | locus YLR330W, strain CHS5, active compounds read low 1.02 | locus YLR342W, strain FKS1 (second series), active compounds read low 1.04 | locus YLR342W, strain FKS1, active compounds read low 0.979 | locus YLR357W, strain rsc2, active compounds read low 1.01 | locus YLR370C, strain arc18, active compounds read low 1 | locus YLR371W, strain rom2, active compounds read low 0.981 | locus YLR384C, strain iki3, active compounds read low 0.991 | locus YLR418C, strain cdc73, active compounds read low 1.01 | locus YML016C, strain PPZ1, active compounds read low 1.02 | locus YML032C, strain rad52, active compounds read low 1.01 | locus YML120C, strain ndi1, active compounds read low 1.01 | locus YML124C, strain tub3, active compounds read low 0.991 | locus YMR058W, strain fet3, active compounds read low 1.01 | locus YMR078C, strain ctf18, active compounds read low 1 | locus YMR125W, strain sto1, active compounds read low 1 | locus YMR129W, active compounds read low 0.975 | locus YMR205C, strain PFK2, active compounds read low 0.96 | locus YMR223W, strain ubp8, active compounds read low 1.01 | locus YMR231W, strain pep5, active compounds read low 0.976 | locus YMR307W, strain GAS1, active compounds read low 1.07 | locus YNL067W, strain RPL9B, active compounds read low 1.03 | locus YNL071W, strain lat1, active compounds read low 1 | locus YNL183C, strain NPR1, active compounds read low 0.949 | locus YNL209W, strain ssb2, active compounds read low 0.986 | locus YNL233W, strain BNI4, active compounds read low 1.01 | locus YNL248C, strain rpa49, active compounds read low 1.05 | locus YNL250W, strain rad50, active compounds read low 1 | locus YNL271C, strain bni1, active compounds read low 0.995 | locus YNL298W, strain CLA4, active compounds read low 0.995 | locus YNL307C, strain MCK1, active compounds read low 0.987 | locus YNL322C, strain KRE1 (second series), active compounds read low 0.99 | locus YNL322C, strain KRE1, active compounds read low 1.02 | locus YNR049C, strain mso1, active compounds read low 0.986 | locus YNR052C, strain pop2, active compounds read low 0.984 | locus YOL012C, strain htz1 0.81 | locus YOL147C, strain pex11, active compounds read low 0.991 | locus YOR001W, strain rrp6, active compounds read low 1.01 | locus YOR061W, strain CKA2, active compounds read low 1.03 | locus YOR069W, strain VPS5, active compounds read low 1.01 | locus YOR070C, strain gyp1, active compounds read low 0.988 | locus YOR080W, strain dia2, active compounds read low 0.992 | locus YOR083W, strain WHI5, active compounds read low 1.01 | locus YOR106W, strain vam3, active compounds read low 0.977 | locus YOR136W, strain idh2, active compounds read low 0.98 | locus YOR144C, strain elg1, active compounds read low 0.986 | locus YOR184W, strain ser1, active compounds read low 0.99 | locus YOR231W, strain MKK1, active compounds read low 0.978 | locus YOR265W, strain rbl2, active compounds read low 0.988 | locus YOR270C, strain vph1, active compounds read low 0.976 | locus YOR290C, strain snf2, active compounds read low 1.01 | locus YOR316C, strain cot1, active compounds read low 0.997 | locus YPL051W, strain arl3, active compounds read low 1.01 | locus YPL078C, strain atp4, active compounds read low 0.995 | locus YPL106C, strain sse1, active compounds read low 1.05 | locus YPL240C, strain hsp82, active compounds read low 0.995 | locus YPL241C, strain CIN2, active compounds read low 1.02 | locus YPL256C, strain CLN2, active compounds read low 1.05 | locus YPR119W, strain clb2, active compounds read low 0.995 | locus YPR141C, strain kar3, active compounds read low 1 | locus YPR163C, strain tif3, active compounds read low 0.991 | locus YPR167C, strain met16, active compounds read low 0.995 | strain wtn01, active compounds read low 0.977
